Results as given in PubChem BioAssay AID588343 (Broad Institute, 2011).
About 650 (54%) of roughly 1,200 compounds were called active. Not shown: some 5% with an inconclusive outcome.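 The calls were made as follows: active = signal-lowering curve whose fitted half-maximal concentration is at or below ten times the top valid dose tested; inconclusive = flat curve with 30 to 70% inhibition, or poor fit; inactive = signal increase, flat within 30%, or potency beyond limit.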 The set was probably picked from earlier hits. The list is a sample of the results. Entries with a potency or affinity are not part of this list.

Test: inhibitors of LMP1-driven NF-kB reporter, dose response, cell-based, HEK293, luciferase, cherry-pick (AID 588343)
Conditions: HEK293 LMP1 TES2 NF-kB luciferase reporter, 16 h; series mostly up to 35 µM

outcome, inactive:
CC(=O)Nc1ccc(S(=O)(=O)N2CCCC2)cc1
COc1ccc(S(=O)(=O)N2CCCCCC2)cc1C(=O)OCc1cccc(OC)c1OC
COC(=O)c1cc2n(n1)CCN(Cc1ccccc1Cl)C2=O
COC(=O)CCCC[C@@H]1SC[C@@H](NC(=O)OC)[C@@H]1NC(=O)OC
N#CCCn1cc(C(=O)Nc2ccccn2)c(-c2ccccc2)n1
C/C(=N\Nc1ccc(C(F)(F)F)cc1[N+](=O)[O-])C(C)C
CN(CC(=O)Nc1cccnc1)S(=O)(=O)c1ccc(Br)cc1
COc1ccc(S(=O)(=O)N2CCOCC2)cc1NC(=O)COC(=O)CCS(=O)(=O)c1ccc(C)cc1
N#CCN(N=Nc1ccccc1)c1ccccc1
COc1cc(C2NC(=O)NC(C)=C2C(=O)OC2CCCC(C)C2)cc(Br)c1O (stereo not drawn)
COc1cccc(C2=CC(=O)C[C@H](c3ccc4c(c3)OCO4)C2)c1
CCOC(=O)C1CCN(S(=O)(=O)Cc2ccccc2)C1=O (stereo not drawn)
Cc1cc(N2CCCC2=O)cc(C)c1S(=O)(=O)Nc1c(C)nn(C)c1C
N#CC1=C(N)OC2=C(C(=O)CCC2)C12C(=O)N1CCCc3cccc2c31 (stereo not drawn)
O=C1CCc2cc(OCCCCc3nnnn3C3CCCCC3)ccc2N1
CN(C)S(=O)(=O)c1cccc(NC(=O)c2n[nH]c(=O)c3ccccc23)c1
Cc1cc(C)nc(SCC(=O)OCN2C(=O)c3ccccc3C2=O)n1
Cc1cc(N=Cc2c(O)ccc3cc(Br)ccc23)no1
Cc1cc2ccccc2n1CCNC(=O)COc1ccc2ccccc2c1
CCOc1ccc(N(C(C)C(=O)N2CCCCCC2)S(C)(=O)=O)cc1 (stereo not drawn)
CCOc1cccc(CNc2nnnn2C)c1
CCOc1ccc(S(=O)(=O)N2CCC(C(=O)NCCc3ccc(S(N)(=O)=O)cc3)CC2)cc1
COc1ccccc1/C=C/C(=O)c1ccc(Cl)cc1
CCn1c(NC(=O)c2ccc(C)cc2)c2ccccc2nc1=O
COc1ccc(NC(=O)c2cc3c(CO)cnc(C)c3oc2=Nc2cccc(F)c2)c(OC)c1
Brc1ccc(-c2csc(N3CCCCCC3)n2)cc1
C=CCn1c(SCc2ccc3nonc3c2)nnc1-c1cccs1
Oc1ccccc1C=NN=Cc1c(O)ccc2ccccc12
COc1cccc(/C=N\NC(=O)c2ccc(C)nc2)c1
COc1cc(C2CC(=O)N3CN(Cc4ccccc4)CSC3=C2C#N)ccc1OCc1ccccc1 (stereo not drawn)
Cc1cc(C)c(S(=O)(=O)N2CCN(C(=O)c3ccccc3OCc3c(C)noc3C)CC2)c(C)c1
COc1cc(OC)cc(C(=O)N[C@H](C(=O)OCC(=O)c2ccc(C)c([N+](=O)[O-])c2)C(C)C)c1
COCCn1c(SCC(=O)N2CCc3ccccc32)nc2c(c1=O)SC(C)C2 (stereo not drawn)
COCCNC(=O)C1CCC(CNS(=O)(=O)c2ccccc2)CC1 (stereo not drawn)
COc1ccc(N2C3=[N+](CC2(C)O)c2ccccc2CC3)cc1 (stereo not drawn)
CC(CCc1ccco1)N(C)S(=O)(=O)c1csc(C(N)=O)c1 (stereo not drawn)
CCc1nnc(NC(=O)c2cc(S(=O)(=O)N3CCN(CC)CC3)ccc2Cl)s1
Cc1nn(CCCC(=O)Nc2cccnc2Cl)c(C)c1[N+](=O)[O-]
Cc1ccc(N2C(=O)c3ccccc3C2Nc2cccnc2)nc1 (stereo not drawn)
COC(=O)C1=NNC(C(=O)OC)C1c1ccccc1 (stereo not drawn)
CCOC(=O)C1=C(C)N(C)C(=O)NC1c1ccccc1OC (stereo not drawn)
CCCN(CC1CC1)c1nc(C)nc(Nc2c(Cl)cc(Cl)cc2Cl)c1Cl
CC1CCC(NC(=O)CC2Oc3ccccc3NC2=O)CC1 (stereo not drawn)
